Experimental data taken from PubChem BioAssay AID624298 (National Center for Advancing Translational Sciences (NCATS), 2012).
Inconclusive results are not listed. A call without a number means that no potency is given here. Calls of active or inactive are those of the source. The call rests on the fitted dose curve; in most records, active means well fitted activation curve with a large enough effect; inconclusive means small, poorly fitted or top-dose-only effect; inactive means no such curve, though single readings can be large or run the other way.
Potency means the concentration at half of the fitted maximal effect.

Assay: Activators of T cell receptors: Hit Validation
Conditions: primary human leukocytes, cytokine release by HTRF, 48 h, TCR-stimulated with anti-CD3 beads; series mostly up to 46.1 µM
From the text: Normally activation of naive T cells requires two signals. 1. A signal through the T cell receptor (TCR) which provides antigen specificity to the response. 2. Signals through co-stimulatory molecules, which are necessary for proliferation, survival and cytokine production. In the absence of co-stimulatory signals T cells are not effectively activated, and may even be rendered anergic or unresponsive to subsequent signaling. This lack of costimulation has been shown in multiple model systems to be a major factor in the limited strength and effectiveness of anti-tumor T cell responses. The goal of this project is to identify small molecule compounds that will stimulate T cell activation in the presence of TCR signaling but in the absence of co-stimulatory signals, thereby allowing activation of naive T cells in the absence of co-stimulation. Identification of such compounds would have clear experimental and clinical applications in instances where desirable antigen-specific immune responses are not generated due to a lack of co-stimulation, for example in the generation of anti-tumor responses.
In collaboration between the National Cancer Institute and NIH Chemical Genomics Center, a high-throughput amenable screen was developed to discover small molecules that co-stimulate and activate human T cell receptors. The screen will be carried out using a novel homogeneous time resolved fluorescence energy transfer (HTRF) assay to measure production of the cytokine IL-2 by activated T cells and will be tested against the NIH Molecular Libraries Small Molecule Repository (MLSMR). This is the same assay tested against the hits identified in the primary screen.
NIH Chemical Genomics Center [NCGC]
NIH Molecular Libraries Probe Centers Network [MLPCN]
Assay Submitter (PI): Richard Hodes, National Cancer Institute, NIH
Primary human leukocytes are incubated with a-CD3 beads and compounds for 48 hr. The amount of secreted IL-2 is then assayed with a HTRF IL-2 kit. The presence of IL-2 cytokine captures the detection reagents and brings the a-IL-2-K and a-IL-2-d2 into close proximity. Upon excitation with 320nm light, the europium cryptate is capable of transferring energy to acceptor molecules within close proximity, resulting in acceptor molecule emission at 665nm.
For `O=C(Cc1cccs1)Nc1ccc(F)c(S(=O)(=O)N2CCOCC2)c1`, the Potency was “inactive”. In the case of `Cc1[nH]c2ccccc2c1C(=O)CSc1nnc(C2CC2)o1`, the Potency is reported as “inactive”. In the case of `CCN(CC)c1ccc(S(=O)(=O)N2CCOCC2)cc1NC(=O)COC(=O)/C=C/c1ccccc1`, the Potency is reported as “inactive”. For `COc1cc(/C=C/C(=O)O)cc(OC)c1OC`, the Potency was “inactive”. With `CC(=O)NS(=O)(=O)c1ccc(NC(=S)NC(=O)COc2ccccc2C)cc1` the Potency was 14.1 µM (active). With `COc1cc(C)c(NC(=S)NCCCN2CCOCC2)cc1OC` the Potency was “inactive”. In the case of `COc1cccc(CNC(=O)c2ccc(Cl)c(S(=O)(=O)N3CCOCC3)c2)c1`, the Potency is reported as “inactive”. For `CC(NC(=S)NCCN1CCOCC1)C12CC3CC(CC(C3)C1)C2` (stereo not given), the Potency was “inactive”. In the case of `CCC(=C/c1sc2ccc3ccccc3c2[n+]1C)/C=C1\Sc2ccc3ccccc3c2N1C`, the Potency is reported as 9.96 µM (active). With `Cc1cccc(NC(=O)c2sc3nc(N)c(C#N)cc3c2N)c1` the Potency was “inactive”. With `CN(C)c1cccc(C(=O)N(Cc2ccccc2)Cc2ccccc2)c1` the Potency was “inactive”. With `Oc1ccccc1CN1CCCC(N2CCN(c3cccc(C(F)(F)F)c3)CC2)C1` (stereo not given) the Potency was “inactive”. In the case of `Cc1[nH]c2ccccc2c1C(=O)COc1ccccc1F`, the Potency is reported as “inactive”. For `CCOC(=O)C1CCN(C(=O)c2cccc(S(=O)(=O)N3CCc4ccccc43)c2)CC1`, the Potency was “inactive”. With `COc1ccc(Cl)cc1NC(=O)CN1C(=O)NC(C)(Cc2ccc(OC)c(OC)c2)C1=O` (stereo not given) the Potency was “inactive”. In the case of `Cc1onc(-c2c(F)cccc2Cl)c1C(=O)Nc1sc2c(c1C(N)=O)CCC2`, the Potency is reported as “inactive”. In the case of `Cc1ccc(C(=O)OCC(=O)NCc2ccco2)cc1C`, the Potency is reported as “inactive”. With `COc1ccc(NC(=O)C2CC(=O)N(Cc3ccco3)C2)cc1Cl` (stereo not given) the Potency was “inactive”. For `CCOc1ccc(C(=O)N(CN2CCCC2=O)c2cccc(Cl)c2)cc1`, the Potency was “inactive”. In the case of `CCOC(=O)c1sc(NC(=O)C2CC(=O)N(c3ccc4c(c3)OCCO4)C2)nc1C` (stereo not given), the Potency is reported as “inactive”. In the case of `COc1ccc(CNC(=O)C[C@H]2C[C@H](C(=O)N3CCCCC3)[C@@]3(C)c4[nH]c5cc(-c6ccco6)ccc5c4CCN3C2=O)cc1OC`, the Potency is reported as “inactive”. In the case of `CC(=O)Nc1nnc(S(N)(=O)=O)s1`, the Potency is reported as “inactive”. For `COc1ccc(OC)c(NC(=O)COC(=O)c2ccc(OC)c(S(=O)(=O)N3CCOCC3)c2)c1`, the Potency was “inactive”. For `Cc1cc(=O)[nH]c(N/N=C/c2cccs2)n1`, the Potency was “inactive”. For `Cc1ccc(C(=O)NCCc2nnc3ccc(SCC(=O)N4CCCCC4)nn23)cc1`, the Potency was “inactive”. For `CC1CCCN(S(=O)(=O)c2ccc(NC(=O)C3CCN(C(=O)C(C)(C)C)CC3)cc2)C1` (stereo not given), the Potency was “inactive”. In the case of `O=C(COc1ncnc2c(Cl)cc(Cl)cc12)Nc1cc([N+](=O)[O-])ccc1Cl`, the Potency is reported as “inactive”. With `CCCn1c(-c2ccccc2)nc2c(=O)n(C)c(=O)[nH]c21` the Potency was “inactive”. With `CC(=O)Nc1ccc(NC(=O)C(C)OC(=O)c2c(NC(C)=O)sc(C)c2C)cc1` (stereo not given) the Potency was “inactive”. In the case of `CSCCC(NC(=O)c1ccco1)C(=O)NCC1CCCO1` (stereo not given), the Potency is reported as “inactive”. For `CC(C)c1nnc(SCC(=O)N2CCOCC2)n1C`, the Potency was “inactive”. For `O=C1N/C(=C/c2cccs2)C(=O)N1Cc1ccc(Br)cc1`, the Potency was “inactive”. With `O=C(O)c1ccc(NC(=O)C(c2ccccc2)c2ccccc2)cc1` the Potency was “inactive”. In the case of `Cn1nc(C(F)(F)F)cc1-c1ccc(S(N)(=O)=O)s1`, the Potency is reported as “inactive”. With `CCN(CC(=O)Nc1ccccc1C(F)(F)F)C(=O)c1ccccc1Sc1ccccc1C#N` the Potency was “inactive”. In the case of `c1ccc(Sc2ccccn2)cc1`, the Potency is reported as “inactive”. In the case of `Cc1ccc(NC(=O)CN(C)C(=O)COC(=O)c2nccnc2N)cc1`, the Potency is reported as “inactive”. For `CCCCN1CCC(COC(=O)c2cc(Cl)c(N)c3c2OCCO3)CC1`, the Potency was “inactive”. For `O=C1N=C(O)CN1/N=C/c1ccc(-c2ccc([N+](=O)[O-])cc2)o1`, the Potency was “inactive”. In the case of `CCN(CC)c1ccc2nc3ccccc3[n+](CC)c2c1`, the Potency is reported as 4.99 µM (active).
